Experimental data: PubChem BioAssay (NCATS)
Inconclusive results are not listed. Entries that show only a call come without a potency. The source made the active and inactive calls. Calls follow the shape of the dose curve; as a rule, active = well fitted cell-killing curve with a large enough effect; inconclusive = small, poorly fitted or top-dose-only effect; inactive = flat fitted curve, though single readings scatter.

What was measured:
[1] = Cell Viability - LYMP2-017 (AID 972); also: nearly all actives have a fitted effect of over 55% in size; also: potency is read from the fitted curve at half-maximal effect
Summary of the method: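 Human lymphoblastoid cells (2500/well) were seeded in complete medium, held 5 hr at 37 C, then exposed to compounds for 24 hr at 37 C. Intracellular ATP was read by CellTiter-Glo luminescence after 30 min at room temperature, with AC50 values from Hill-equation fits.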

[2] = Cell Viability - LYMP2-019 (AID 973); also: nearly all actives have a fitted effect of over 55% in size
Summary of the method: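 Human lymphoblastoid cells were seeded at 2500 cells/well, preincubated 5 hr at 37 C, then exposed to compounds for 24 hr at 37 C in complete medium. Intracellular ATP was measured by CellTiter-Glo luminescence; AC50 from Hill fits.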

[3] = Cell Viability - LYMP2-021 (AID 974);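 also: compound exposure lasts 24 hours at 37 °C; nearly all actives have a fitted effect of over 55% in size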; also: potency is read from the fitted curve at half-maximal effect
Summary of the method: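 Human lymphoblastoid cells (2500/well) were preincubated 5 hr at 37 C, then exposed to compounds for 24 hr at 37 C in complete medium. Intracellular ATP was read by CellTiter-Glo luminescence; AC50 came from Hill-equation fits of concentration-response data.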

[4] = Cell Viability - LYMP2-023 (AID 975); also: nearly all actives have a fitted effect of over 55% in size; also: potency is read from the fitted curve at half-maximal effect
Summary of the method: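 Human lymphoblastoid cells (2500/well) were preincubated 5 hr at 37 C, then exposed to compounds for 24 hr at 37 C in complete medium. Cellular ATP was read by CellTiter-Glo luminescence, and AC50 came from Hill-equation fits.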

[5] = Cell Viability - LYMP2-025 (AID 976); also: series mostly up to about 92 µM
Summary of the method: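 Human lymphoblastoid LYMP2-025 cells (2500/well) were pre-incubated 5 hr at 37 C, then treated with compounds for 24 hr at 37 C in complete medium. Viability was read as intracellular ATP by CellTiter-Glo luminescence; AC50 from Hill fits.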

[6] = Cell Viability - LYMP2-002 (AID 977);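 also: series mostly up to about 92 µM; compound exposure lasted 24 h at 37 °C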
Summary of the method: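 Human lymphoblastoid LYMP2-002 cells, 2500 per well, exposed to compounds for 24 h at 37 C in complete medium; viability read as intracellular ATP by CellTiter-Glo luminescence, AC50 from Hill fits.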

[7] = Cell Viability - LYMP2-006 (AID 978); also: series mostly up to about 92 µM; nearly all actives have a fitted effect of over 60% in size
Summary of the method: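 Potency values are Hill-fit AC50s for decreases in intracellular ATP (CellTiter-Glo luminescence). LYMP2-006 lymphoblastoid cells, 2500 per well, were exposed to compound in complete culture medium for 24 hr at 37 C.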

[8] = Cell Viability - LYMP2-007 (AID 979);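 also: cells exposed to compound for 24 h before reading; nearly all actives have a fitted effect of over 60% in size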; also: potency is read from the fitted curve at half-maximal effect
Summary of the method: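 Human lymphoblastoid cells (2500/well) were plated in complete medium, incubated 5 hr at 37 C, then exposed to compounds for 24 hr at 37 C. Intracellular ATP was read by CellTiter-Glo luminescence after 30 min at room temperature; AC50 from Hill fits.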

[9] = Cell Viability - LYMP2-008 (AID 980); also: nearly all actives have a fitted effect of over 60% in size; also: potency is read from the fitted curve at half-maximal effect
Summary of the method: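 Human lymphoblastoid cells (2500/well) were plated, held 5 hr at 37 C, then exposed to compounds for 24 hr at 37 C in complete medium. Intracellular ATP was read by CellTiter-Glo luminescence; AC50 from Hill-fitted concentration-response.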

[10] = Cell Viability - LYMP2-012 (AID 982)

Row | SMILES | Potency [1] | outcome [2] | Potency [3] | Potency [4] | outcome [5] | outcome [6] | outcome [7] | Potency [8] | Potency [9] | outcome [10]
1 | CCCCOC(=O)c1ccc(O)cc1 | inactive | inactive | inactive | inactive | inactive | inactive | inactive | inactive | inactive | inactive
2 | NC(=O)N/N=C/c1ccc([N+](=O)[O-])o1 | – | – | inactive | – | – | – | – | inactive | – | –
3 | NC(=O)c1ncn([C@@H]2O[C@H](CO)[C@@H](O)[C@H]2O)n1 | inactive | – | inactive | inactive | inactive | inactive | – | inactive | inactive | inactive
4 | NCCNCCNCCN | inactive | inactive | inactive | inactive | inactive | inactive | – | inactive | inactive | inactive
5 | COc1ccccc1O | inactive | inactive | inactive | inactive | inactive | inactive | inactive | inactive | inactive | inactive
6 | Oc1cccc(O)c1 | inactive | inactive | inactive | inactive | inactive | inactive | inactive | inactive | inactive | inactive
7 | Cc1cc2nc3c(=O)[nH]c(=O)nc-3n(C[C@H](O)[C@H](O)[C@H](O)CO)c2cc1C | inactive | inactive | inactive | inactive | inactive | inactive | inactive | inactive | inactive | inactive
8 | [Cl][In]([Cl])[Cl] | inactive | inactive | inactive | inactive | inactive | inactive | inactive | inactive | inactive | inactive
9 | Cc1cc(CC(=O)O)n(C)c1C(=O)c1ccc(Cl)cc1 | inactive | inactive | inactive | inactive | inactive | inactive | inactive | inactive | inactive | inactive
10 | C[C@]12C[C@H](O)[C@H]3[C@@H](CCC4=CC(=O)CC[C@@]43C)[C@@H]1CC[C@@H]2C(=O)CO | inactive | inactive | inactive | inactive | inactive | inactive | inactive | inactive | inactive | inactive
11 | Nc1ccc(S(=O)(=O)Nc2nccs2)cc1 | inactive | – | inactive | inactive | inactive | inactive | inactive | inactive | inactive | inactive
12 | CC12CCC(CC1)C(C)(C)O2 | inactive | inactive | inactive | inactive | – | inactive | inactive | inactive | inactive | inactive
13 | NCCNCCNCCNCCN | inactive | inactive | inactive | inactive | inactive | inactive | inactive | inactive | inactive | inactive
14 | CC1(C)[C@@H]2CC[C@@]1(C)C(=O)C2 | inactive | inactive | inactive | inactive | inactive | inactive | inactive | inactive | inactive | inactive
15 | COC(=O)C1=C(C)NC(C)=C(C(=O)OC)C1c1ccccc1[N+](=O)[O-] | – | – | – | – | inactive | – | – | – | – | –
16 | CN(C)CCC=C1c2ccccc2CCc2ccccc21 | – | – | – | – | inactive | – | – | – | – | –
17 | Cc1c(O)cccc1C(=O)N[C@@H](CSc1ccccc1)[C@H](O)CN1C[C@H]2CCCC[C@H]2C[C@H]1C(=O)NC(C)(C)C | 50.1 µM (active) | – | 50.1 µM (active) | 50.1 µM (active) | – | – | – | 50.1 µM (active) | 39.8 µM (active) | –
18 | O=C1O[C@H]([C@@H](O)CO)C(O)=C1O | – | inactive | inactive | inactive | inactive | inactive | inactive | inactive | inactive | inactive
19 | O=C1c2c(O)cccc2Cc2cccc(O)c21 | inactive | inactive | inactive | inactive | inactive | inactive | inactive | inactive | inactive | inactive
20 | CCCCCCCCCCCCOS(=O)(=O)O | inactive | inactive | inactive | inactive | inactive | inactive | inactive | inactive | inactive | inactive
